The list is not random: actives were taken first. Their share in the collection is about 7.3%.
3T3 cytotox – Cytotoxic Profiling in NIH 3T3 Cell Line of Diverse Libraries Using Quantitative High-Throughput Screening | NIH 3T3 viability, CellTiter-Glo ATP luminescence, 48-72 h | Potency, µM (series often up to 96.7 µM), for inactives: top-dose activity change, negative = cytotoxicity, hits mostly inhibitors | 4.3% of 94,000 active; also: potency is read from the fitted curve at half-maximal effect; nearly all actives have a fitted effect of over 55% in size
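ATP-dependent luminescence (CellTiter-Glo) served as the viability signal for NIH 3T3 cells treated with compound for 48 or 72 hr at 37 °C.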
HEK293 viab – GF-AFC viability counterscreen for inhibitors of alpha-synuclein gene (SNCA) expression. HEK-293-SNCA-luc viability, GF-AFC fluorescence, 24 h. Potency, µM (highest dose often 57.1 µM), without a hit: top-dose activity change, negative = cytotoxicity, actives largely listed as cytotoxic. 0.12% of 150,000 active. AID 1671193, 2021;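 also: potency is read from the fitted curve at half-maximal effect; 0% = DMSO-treated cells and -100% = medium-only wells without cells; nearly all actives have a fitted effect of over 30% in size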
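Cytotoxicity counterscreen: after 24 h compound treatment of genome-edited SNCA-luciferase HEK-293 cells, live-cell protease substrate GF-AFC read by fluorescence after 30 min; activity scaled between DMSO (0%) and medium-only (-100%), curves Hill-fitted.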
HEK293 tox – Cytotoxic Profiling in HEK 293 Cell Line of Diverse Libraries Using Quantitative High-Throughput Screening; 6.6% of 94,000 active; HEK 293 viability, ATP luminescence (CellTiter-Glo), 48-72 h; Potency, µM (top dose mostly 115 µM), for inactives: at the highest dose activity change, negative = cytotoxicity, usual class: inhibitors; AID 1345083, 2018; also: potency is read from the fitted curve at half-maximal effect; nearly all actives have a fitted effect of over 60% in size
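CellTiter-Glo luminescence (cellular ATP) was read after 48 or 72 hr of compound exposure at 37 degree Celsius. Cells were HEK 293 plated at 250 cells/well.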
IP6K1 inhibitor – Primary qHTS assay for small molecule inhibitors of Inositol hexaphosphate kinase 1 (IP6K1). Inositol hexakisphosphate kinase 1 (Homo sapiens), Q92551. IP6K1 kinase, ADP-Glo luminescence, 2 h; stronger effect = lower value. activity change, % (series mostly up to about 58 µM). 0.81% of 140,000 active. AID 1645851, 2021; in the data active = activity change below about -25%
Target sequence (Q92551 whole entry, looked up): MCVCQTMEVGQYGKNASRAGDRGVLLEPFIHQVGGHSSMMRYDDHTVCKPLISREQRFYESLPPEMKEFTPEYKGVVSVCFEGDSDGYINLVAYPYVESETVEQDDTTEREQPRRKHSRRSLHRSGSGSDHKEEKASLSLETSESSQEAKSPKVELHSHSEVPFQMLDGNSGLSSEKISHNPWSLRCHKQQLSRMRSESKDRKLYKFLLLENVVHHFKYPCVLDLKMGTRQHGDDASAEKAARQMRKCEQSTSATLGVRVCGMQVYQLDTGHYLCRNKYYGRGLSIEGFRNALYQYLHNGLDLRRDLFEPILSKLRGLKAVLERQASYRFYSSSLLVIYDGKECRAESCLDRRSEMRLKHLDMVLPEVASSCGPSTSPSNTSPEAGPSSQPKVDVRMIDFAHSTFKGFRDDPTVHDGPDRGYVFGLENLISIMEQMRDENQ
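ADP-Glo luminescence measures ADP made by human IP6K1 during a 2 h RT reaction with ATP/IP6 (mix at 1.3 mM/130 uM); top library doses 57.5 and 19.1 uM final.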
SNCA expr inhib – Primary qHTS assay for inhibitors of alpha-synuclein gene (SNCA) expression; HEK-293 SNCA-luciferase knock-in, luminescence, 24 h; Potency, µM (series often up to 57.2 µM), for inactives: top-dose activity change, negative = inhibition, hits mostly inhibitors; 0.17% of 140,000 active;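 also: potency is read from the fitted curve at half-maximal effect; plate controls were DMSO cells for no effect and cell-free wells for full effect; nearly all actives have a fitted effect of over 45% in size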
Luciferase inh – Firefly luciferase inhibition profiling of diverse chemical library using quantitative high-throughput screening; AID 1347043, 2019; purified P. pyralis luciferase, luminescence, biochemical; Potency, µM (top dose mostly 115 µM), actives largely listed as inhibitors; Luciferin 4-monooxygenase (Photinus pyralis), P08659; 2.5% of 76,000 active; also: potency is read from the fitted curve at half-maximal effect; nearly all actives have a fitted effect of over 65% in size
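Purified 10nM P. pyralis luciferase with 10uM D-luciferin and 10uM ATP in 50mM Tris acetate pH 7.5, 10mM Mg acetate, 0.01% Tween-20, 0.05% BSA. qHTS titration; luminescence read by CCD imager.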
Numbers without * were called inactive; i = inactive; ? = inconclusive; · = no result shown; [ ] = dose if it differs, or a comment. Unless noted, calls follow the shape of the dose curve; as a rule, active = well fitted curve in the direction sought with a large enough effect; inconclusive = small, poorly fitted or top-dose-only effect, or another doubt; inactive = no such curve, though single readings can be large; an effect the other way counts as inactive or inconclusive. Unless noted, % is scaled to controls: 0 for no effect and ±100 for the full control effect.

SMILES	3T3 cytotox	HEK293 viab	HEK293 tox	IP6K1 inhibitor	SNCA expr inhib	Luciferase inh
O=C(N[C@@H]1CCNC[C@H]1O)c1cccc(-c2ccc(OC(F)(F)F)cc2)c1	18µM*	-7%	?	24	10%	i
COCCNc1nc(NCc2ccccc2OC)c2cnn(C)c2n1	·	5%	·	-10	7%	·
O=C(CN1C(=O)NC2(CCCCC2)C1=O)Nc1ccc(C(F)(F)F)cc1	?	-3%	28µM*	24	-12%	i
COc1cncc(-c2nc(-c3c(C)noc3C)cc3c2cc(C)n3CCN(C)C)c1	22µM*	-27%[87.6 µM]	89µM*	-18	25%[87.6 µM]	i
Cc1noc(C)c1-c1cnc(Nc2ccc(F)c(Cl)c2)c2c1CCO2	?	-24%[87.6 µM]	71µM*	19	31%[87.6 µM]	14µM*
CCN1c2cc(C(=O)Nc3ccccc3)ccc2C(=O)N2CCCCC21 (configuration not stated)	?	17%[12.5 µM]	?	21	28%	?
Cc1ncc2n1C(=O)N(C1CCN(Cc3ccc(OC(F)(F)F)cc3)CC1)C2	?	-17%	14µM*	13	-1%	i
CN1CCNc2cc(-c3ccc(N4CCOCC4)cc3)ncc2C1	?	-12%[87.6 µM]	?	-13	32%[87.6 µM]	i
CCCC(O)CN1CCC(=O)N(CC)Cc2cc(F)ccc21 (configuration not stated)	-18%	·	?	15	·	·
CN(Cc1ccccc1C(F)(F)F)C(=O)Nc1ccc(Cl)cc1	35µM*	?	?	-11	-18%[87.6 µM]	i
COc1ccccc1Nc1ccnc(N2CCN(C(=O)NC3CCCC3)CC2)n1	32µM*	-17%	45µM*	12	-22%	·
Fc1ccc(Nc2cc3c(cn2)CN(Cc2ccccc2)CCN3)cc1	32µM*	?	-97%[172 µM]	-13	33%[87.6 µM]	?
Cn1cccc1CN1CCC2(C1)C(=O)N(Cc1ccccc1)c1ccccc12 (configuration not stated)	?	2%	?	9	-3%	i
CC(C)c1nc2c(c(-c3ccc(Cl)cc3)n1)CCN(C(=O)c1ccccc1)CC2	-11%	?	?	-6	-6%	·
COc1ccc(OCc2nc(C3CN(C(=O)Nc4cccc(F)c4)C3)no2)cc1	?	-6%	?	2	65%	?
CCC(C)NC(=O)C1CCCN1Cc1ccc(-c2cncnc2)cc1 (configuration not stated)	-26%	-2%	-13%	2	-29%	·
Cc1ccccc1OCc1nc(C2CN(C(=O)Cc3cccc(F)c3)C2)no1	40µM*	0%	45µM*	10	10%	i
O=C(COc1ccc(Cl)cc1)N1CCN(c2cc(-c3ccccc3)[nH]n2)CC1	?	5%	89µM*	2	12%	i
N#Cc1cccc(-c2ccnc(N[C@H]3CO[C@H]4[C@@H]3OC[C@H]4OC(=O)Nc3cccc4ccccc34)n2)c1	?	-21%	22µM*	-9	?	i
O=c1cc(-c2ccccn2)oc2c(NCc3ccccc3)nccc12	?	-3%[87.6 µM]	?	-20	-11%[87.6 µM]	i
COCCNC(=O)c1ccc2c(c1)C1(CCN(C)C1)CN2Cc1csc(C)n1 (configuration not stated)	?	5%[87.6 µM]	-13%[172 µM]	4	-7%[87.6 µM]	i
CC(=O)Nc1ccc(CN2CCCC(c3nc4ccc(F)cc4c(=O)[nH]3)C2)cc1 (configuration not stated)	?	-13%	?	27	13%	i
CCN(CC)C(=O)CCc1c(C)nn(-c2ccccc2C)c1Oc1cccc(F)c1	?	0%	40µM*	5	-10%	i
COc1ccc(-c2ccc3c(c2)C(=O)N2CCN(C(=O)CC(C)(C)C)C[C@@H]2C(=O)N3)cc1	?	-1%[87.6 µM]	?	7	-10%[87.6 µM]	i
Cc1cc(=O)n(CC(=O)Nc2ccc(Br)cc2)c(N2CCC(C)CC2)n1	?	-10%	40µM*	13	-15%	i
SMILES	3T3 cytotox	HEK293 viab	HEK293 tox	IP6K1 inhibitor	SNCA expr inhib	Luciferase inh
O=C(Nc1ccccc1F)C1CCN(C(=O)c2ncn3c2COC(c2ccc(F)cc2)C3)CC1 (configuration not stated)	i	-14%	-1%	-4	3%	?
CC(C)c1nnc(C2CN(C(=O)c3ccc(F)c(F)c3)CC23CCOCC3)o1 (configuration not stated)	-4%	-2%	4%	1	-13%	i
Cc1ccccc1CCN1CCCC(CN(C)C(=O)c2cc3ccccc3[nH]2)C1 (configuration not stated)	?	-9%	22µM*	-1	37%	i
O=C(NCc1cc(F)ccc1F)C1CCN(C(=O)c2ncn3c2COC(c2ccc(F)cc2)C3)CC1 (configuration not stated)	0%	3%	0%	5	-5%	45µM*
O[C@H]1CC[C@@H](Cc2cc(-c3ccc(F)cc3)on2)O[C@@H]1CNCc1ccncc1	-18%[174 µM]	3%[87.6 µM]	-21%[172 µM]	-11	85%[87.6 µM]	i
O=C(c1cc(-c2ccccc2F)cc2c1OCCN2Cc1cccnc1)N1CC(O)C1	?	-2%[87.6 µM]	-13%[172 µM]	-15	-9%[87.6 µM]	i
Cc1nnc(-c2cc(-c3ccccc3Oc3ccccc3)ccn2)n1C	?	7%[87.6 µM]	89µM*	-12	?	i
O=C(NC1CCN(c2cnn(Cc3ccccc3)c(=O)c2)CC1)c1ccoc1	i	-2%	1%	10	-4%	i
CC(=O)NCc1nnc2n1C(C(=O)NCc1ccccc1)CC2 (configuration not stated)	-24%	-21%[12.5 µM]	0%	3	6%	·
COc1ccc(S(=O)(=O)N2CCCC(Cc3noc(-c4ccccc4)n3)C2)cc1 (configuration not stated)	?	-17%	?	8	11%	?
Cn1nc(-c2ccncc2)cc1NC(=O)c1ccccc1	?	-1%[87.6 µM]	?	-4	7%[87.6 µM]	·
CNC(=O)Nc1cccn2nc(-c3ccccc3)nc12	?	2%	?	19	176%	40µM*
O=C(Cc1ccccc1)N1CCC(c2noc(COc3ccc(F)cc3)n2)CC1	?	-1%	45µM*	5	-19%	·
COc1ccc(-c2ccccc2C(=O)N(C)CC#N)nn1	i	·	-2%[172 µM]	17	·	·

Source: PubChem BioAssay (National Center for Advancing Translational Sciences (NCATS))
